FLuc counter: counter-screen for miR-21 project: firefly luciferase inhibitors or activators | P08659 | purified FLuc, Km substrates, luminescence inhibition | Potency, µM (series often up to 57.5 µM), actives largely listed as inhibitors | 6.9% of 360,000 active; note: nearly all actives have a fitted effect of over 55% in size
Target sequence (P08659 whole entry, looked up): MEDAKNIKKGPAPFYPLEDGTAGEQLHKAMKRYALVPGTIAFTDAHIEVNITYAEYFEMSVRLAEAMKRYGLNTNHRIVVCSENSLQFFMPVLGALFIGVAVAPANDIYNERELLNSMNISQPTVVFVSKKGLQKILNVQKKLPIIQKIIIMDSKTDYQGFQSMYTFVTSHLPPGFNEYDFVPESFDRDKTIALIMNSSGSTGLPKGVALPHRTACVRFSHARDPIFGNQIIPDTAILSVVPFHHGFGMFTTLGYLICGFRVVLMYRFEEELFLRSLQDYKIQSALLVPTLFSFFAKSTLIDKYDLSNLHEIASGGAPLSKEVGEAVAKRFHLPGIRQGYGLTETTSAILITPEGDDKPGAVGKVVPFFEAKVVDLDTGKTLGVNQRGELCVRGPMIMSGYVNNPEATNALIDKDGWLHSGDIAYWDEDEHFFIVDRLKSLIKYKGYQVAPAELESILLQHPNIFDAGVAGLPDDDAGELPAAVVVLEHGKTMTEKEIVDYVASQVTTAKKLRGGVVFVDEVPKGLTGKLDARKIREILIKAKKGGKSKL
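Biochemical qHTS of compounds, final roughly 60 µM downward over six points, against 10 nM purified firefly luciferase using Km concentrations of substrates (10 uM D-luciferin, 10 uM ATP) in Tris acetate pH 7.5 buffer; luminescence output.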
Rab9 promoter act: activates the Rab9 promoter; Huh7 Rab9 promoter-luciferase reporter, luminescence, 24 h; Potency, µM (highest dose often 9.22 µM), usual class: activators; 2.8% of 320,000 active; note: nearly all actives have a fitted effect of over 60% in size
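Rab9 promoter-driven luciferase in stably transfected Huh7 cells; 1500 cells/well rested 2 h, exposed to compound in DMSO for 24 h at 37 °C, 5% CO2. Luminescence read 10 min after adding luciferase reagent at ambient temperature.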
NPC1 prom act: activators of NPC1 promoter | Huh7 NPC1 promoter luciferase reporter, 24 h | Potency, µM (series often up to 9.22 µM), actives largely listed as activators | 2.4% of 320,000 active; note: nearly all actives have a fitted effect of over 60% in size
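Stably transfected Huh7 (NPC1 promoter→luciferase), 1500 cells/well in Opti-MEM + 10% FBS, 2 h settle, then compound 24 h at 37 °C. Luminescence after 10 min with Amplite reagent.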
KinaseGlo FLuc: Kinase-Glo luciferase inhibition (counter-screen); Kinase-Glo luciferase, ATP luminescence, 8 min; Potency, µM (highest dose often 38.3 µM), hits mostly inhibitors; 0.28% of 200,000 active; note: nearly all actives have a fitted effect of over 60% in size
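Light output from Kinase-Glo luciferase with luciferin and 10 uM ATP in 50 mM imidazole pH 7.2, KCl, MgCl2, Tween 20, BSA; compound pin-delivered, 8-min ambient incubation, then luminescence read.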
SMN2 splice up: enhancers of SMN2 splice variant expression | 2.8% of 210,000 active | HEK293 SMN2-luciferase splicing reporter, luminescence, 30-36 h | AID 1458 | Potency, µM (top dose mostly 46.1 µM), actives largely listed as activators; note: nearly all actives have a fitted effect of over 55% in size
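HEK293 cells carry an SMN2 minigene-luciferase reporter in which exon 7 inclusion puts luciferase in frame. Cells were seeded at 2000 cells/well, attached for 10-12 hours, then exposed to compounds for 30-36 hours at 37C before ONE-Glo luminescence.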
ELG1 genotoxic: inducers of genotoxicity in HEK293T ELG1-luciferase cells; HEK293T ELG1-luciferase reporter, luminescence, 16 h; Potency, µM (highest dose often 46 µM), hits mostly activators; 1.3% of 330,000 active; note: nearly all actives have a fitted effect of over 60% in size
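Screening used a luciferase reporter fused to human ELG1 in HEK293T cells. Luminescence was read on a CCD plate imager after 16 hr exposure and 30 min ONE-Glo incubation.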
Numbers stand for hits; n = inactive; u = inconclusive; x = not tested or not shown. Sampled rows, rich in hits. Any-hit rate of the full collection: about 7.3%. Calls come from the whole dose curve; as a rule, active = well fitted curve in the direction sought with a large enough effect; inconclusive = small, poorly fitted or top-dose-only effect, or another doubt; inactive = no such curve, though single readings can be large; an effect the other way counts as inactive or inconclusive.

SMILES	FLuc counter	Rab9 promoter act	NPC1 prom act	KinaseGlo FLuc	SMN2 splice up	ELG1 genotoxic
Cc1ccc(C(=O)NC2CCc3ccccc3C2=O)cc1 (stereo not given)	12µM	2.2µM	2.5µM	n	13µM	n
C=CCn1c(SCC(=O)NC2CCS(=O)(=O)C2)nnc1-c1cc2c(s1)CCC(CC)C2 (stereo not given)	11µM	n	n	n	n	n
O=C(/C=C/c1ccc2c(c1)OCO2)N1CCN(c2n[nH]c(=O)[nH]c2=O)CC1	21.3µM	n	n	x	x	n
Cc1ccc2c(C(=O)CN3CCCC(C)C3)c(C)[nH]c2c1 (stereo not given)	n	n	n	x	x	n
COc1c(Cl)cccc1-c1cn2ccccc2n1	0.54µM	1.3µM	0.79µM	x	x	4.1µM
Cc1ccc2nc3ccc(N4CCCCCCC4)nn3c(=O)c2c1	5.4µM	u	u	n	u	n
COc1ccc(CNc2nc(NCc3ccc(OC)c(OC)c3)n(C(=O)c3cccs3)n2)cc1OC	11µM	n	n	n	n	n
O=C(CSc1nnc(NC(=O)c2ccc(F)cc2)s1)NC1CCCC1	2.4µM	3.5µM	u	x	x	u
CC(=O)C1=C(C)Nc2ncnn2C1c1cccc(O)c1 (stereo not given)	n	n	n	x	x	n
Cc1cc(N)n2nc(-c3ccccc3)c(-c3ccccc3)c2n1	n	n	n	x	x	n
COc1ccc(C(=O)/C=C/c2ccc(F)cc2)c(OC(=O)c2ccc([N+](=O)[O-])cc2)c1	9.5µM	n	n	n	n	u
CSc1ccc(NC(=O)Nc2cccn(Cc3ccccc3)c2=O)cc1	11µM	n	n	n	x	n
CCOC(=O)[C@@H]1[C@H]2COc3ccc(Br)cc3[C@@H]2N2C(=O)N(c3ccc(Br)cc3)C(=O)[C@]12C	n	n	n	x	x	n
CCCCNC(=O)Nc1ccc(Br)cn1	u	u	u	n	n	u
Cc1cc(NC(=O)c2ccc3c(c2)OCCO3)ccc1NC(=O)c1ccco1	0.757µM	u	u	11.2µM	11.2µM	n
CCc1cccc(C)c1NC(=O)c1cc(-c2ccncc2)nc2ccccc12	n	n	n	x	x	n
COc1ccc(NC(=O)C2CCCN(S(=O)(=O)c3ccc4[nH]c(=O)ccc4c3)C2)cc1OC (stereo not given)	n	n	n	x	x	n
Cc1cc(NC(=O)C(C)Oc2ccc(Cl)cc2Cl)no1 (stereo not given)	24µM	n	n	x	x	n
O=C(/C=C/Nc1ccc(F)cc1F)c1cccs1	0.107µM	2µM	0.562µM	7.94µM	0.398µM	u
O=C1C2C3C=CC(CO)(O3)C2C(=O)N1c1ccc(-c2ccccc2)cc1 (stereo not given)	19µM	n	n	n	n	u
O=C(Cc1ccc(NC2=NC3CS(=O)(=O)CC3S2)cc1)Nc1ccc(F)cc1 (stereo not given)	n	n	n	x	x	n
CC1CCN(C(=O)/C=C/c2ccc(C(C)(C)C)cc2)CC1	15µM	n	n	n	n	u
COc1cc(/C=C/c2ccc3c([N+](=O)[O-])cccc3n2)ccc1OCC(=O)O	3.38µM	n	n	x	x	n
Cc1ccc(Cl)cc1NC(=O)CC1NC2CCCCC2NC1=O (stereo not given)	n	n	n	n	x	n
O=C(O)/C=C/c1ccccc1Oc1ccc(Cl)cc1Cl	15µM	n	n	n	n	n
SMILES	FLuc counter	Rab9 promoter act	NPC1 prom act	KinaseGlo FLuc	SMN2 splice up	ELG1 genotoxic
Nc1ccccc1SC1CC(=O)N(c2ccc3c(c2)OCCO3)C1=O (stereo not given)	u	2.24µM	u	x	x	n
CC(C)c1ccc(/C=C2\SC(=O)N(CC(=O)NC3CCS(=O)(=O)C3)C2=O)cc1 (stereo not given)	1.1µM	u	4µM	x	x	n
COc1ccc(C2CC3(CC(C)(C)NC(=S)N3)Oc3cc(O)cc(C)c32)cc1OC (stereo not given)	n	n	n	n	n	n
Cc1nn(-c2ccccc2)c(N2CCCC2)c1C=O	n	n	n	n	n	n
O=C(c1ccco1)N1CCCC(Nc2ccc3c(c2)OCCO3)C1 (stereo not given)	23.9µM	u	u	x	x	u
COc1ccc2cc(/C=N/NC(=O)c3c(Cl)cnn3C)c(Cl)nc2c1	n	n	n	n	n	n
COc1ccc(Cl)cc1NC(=O)c1cc2ccccn2n1	n	x	x	x	x	x
COC(=O)c1c(C)[nH]c(C(=O)/C=C/c2ccccc2Cl)c1C	u	u	2µM	x	x	n
O=C(COc1ccccc1Cl)Nc1ccc(C(=O)O)cc1NC(=O)COc1ccccc1Cl	n	n	n	x	x	n
